According to PMC4336329 (PLoS ONE, 2015):
Screen size: about 310,000 compounds; about 14,000 (4.5%) showed an effect of 50% or more. The effect is printed as a negative number. Many of the other results were omitted from the sample, so strong results are more common in it than they were.

What follows are compounds tested against human ether-à-go-go-related gene (hERG) potassium channel (human, UniProt Q12809) (assay: primary screen, population patch clamp on CHO cells stably expressing hERG; higher = less effect of the substance).
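Note: peak tail current of the secondary pulse compared with the same well before compound.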

human ether-à-go-go-related gene (hERG) potassium channel, sequence (Q12809 whole entry, looked up): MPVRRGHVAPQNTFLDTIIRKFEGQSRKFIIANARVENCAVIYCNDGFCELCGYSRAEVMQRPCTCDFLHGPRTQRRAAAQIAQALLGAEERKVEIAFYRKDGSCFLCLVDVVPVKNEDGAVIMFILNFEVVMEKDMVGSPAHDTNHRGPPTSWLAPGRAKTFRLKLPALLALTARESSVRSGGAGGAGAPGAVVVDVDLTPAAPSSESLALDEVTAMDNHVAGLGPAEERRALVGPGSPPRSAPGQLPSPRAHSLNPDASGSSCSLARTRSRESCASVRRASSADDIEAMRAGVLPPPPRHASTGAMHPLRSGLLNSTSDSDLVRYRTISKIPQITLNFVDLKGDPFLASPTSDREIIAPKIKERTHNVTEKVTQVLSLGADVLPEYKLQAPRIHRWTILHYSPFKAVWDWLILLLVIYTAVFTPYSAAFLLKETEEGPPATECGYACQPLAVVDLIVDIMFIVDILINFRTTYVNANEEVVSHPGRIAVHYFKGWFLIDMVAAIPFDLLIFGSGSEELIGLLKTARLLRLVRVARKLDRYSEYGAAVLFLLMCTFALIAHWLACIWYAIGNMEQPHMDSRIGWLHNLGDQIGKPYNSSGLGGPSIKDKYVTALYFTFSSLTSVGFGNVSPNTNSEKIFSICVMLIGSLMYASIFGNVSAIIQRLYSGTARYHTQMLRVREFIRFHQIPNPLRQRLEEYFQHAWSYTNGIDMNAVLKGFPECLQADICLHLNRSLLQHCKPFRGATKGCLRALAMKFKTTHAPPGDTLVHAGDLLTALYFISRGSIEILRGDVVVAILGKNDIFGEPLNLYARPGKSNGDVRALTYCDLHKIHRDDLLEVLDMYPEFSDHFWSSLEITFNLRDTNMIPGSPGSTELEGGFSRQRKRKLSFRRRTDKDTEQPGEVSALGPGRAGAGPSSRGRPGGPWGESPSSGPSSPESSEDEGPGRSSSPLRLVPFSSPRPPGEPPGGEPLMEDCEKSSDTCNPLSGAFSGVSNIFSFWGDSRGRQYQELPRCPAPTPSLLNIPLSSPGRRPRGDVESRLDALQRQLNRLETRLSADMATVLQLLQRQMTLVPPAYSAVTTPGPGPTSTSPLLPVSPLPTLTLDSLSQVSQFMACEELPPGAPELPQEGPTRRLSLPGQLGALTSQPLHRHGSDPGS

In order of rising “hERG current change (%, negative = inhibition) at 10uM” value:
1. O=C(Nc1ccnn1C1CCN(CCCC2CCCC2)CC1)c1ccccc1Cl  -86.4%
2. COc1ccccc1C(=O)Nc1ccnn1C1CCN(CCCC2CCCC2)CC1  -85.1%
3. CCCCCCn1c(CN2CCN(C)CC2)nc2c1c(=O)n(C)c(=O)n2C  -80.9%
4. FC(F)Oc1ccc(-n2cc(-c3ccc(Cl)cc3)[n+]3c2CCCCC3)cc1.[Br-]  -78.3%
5. COc1ccc(-n2cc(-c3ccc(OC(F)F)cc3)[n+]3c2CCCCC3)cc1.[Br-]  -76.3%
6. O=C(Nc1ccnn1C1CCN(CCCC2CCCC2)CC1)c1ccccc1  -73.1%
7. COc1ccc(N2CCN(CCCNC(=O)CCC(=O)N3CCOc4ccc(Cl)cc43)CC2)cc1  -70.4%
8. O=C(CCC(=O)N1CCOc2ccccc21)N1CCN(c2ccccc2)CC1  -70%
9. CCCCCn1c(CN2CCN(C(=O)OCC)CC2)nc2c1c(=O)[nH]c(=O)n2C  -69.8%
10. O=C(c1sc2cc(Cl)ccc2c1Cl)N1CCN(CCc2ccccn2)CC1  -69.6%
11. O=C(c1sc2ccccc2c1Cl)N1CCN(c2ccccn2)CC1  -68.7%
12. O=C(c1sc2ccccc2c1Cl)N1CCN(CCc2ccccn2)CC1  -60.5%
13. CCCCCCn1c(CN2CCCC(C)C2)nc2c1c(=O)n(C)c(=O)n2C (centres unmarked)  -58.1%
14. FC(F)Oc1ccc(-n2cc(-c3ccccc3)[n+]3c2CCCCC3)cc1.[Br-]  -55.6%
15. CCCCCCn1c(CN2CCN(C(=O)OCC)CC2)nc2c1c(=O)n(C)c(=O)n2C  -53.5%
16. COc1ccc(N2CCN(C(=O)CCC(=O)N3CCOc4ccc(Cl)cc43)CC2)cc1  -52.8%
17. Clc1ccc(-c2cn(-c3ccc(Cl)cc3)c3[n+]2CCCCC3)cc1.[Br-]  -52.7%
18. Clc1ccc(-n2cc(-c3ccc(Br)cc3)[n+]3c2CCCCC3)cc1.[Br-]  -49.4%
19. Br.FC(F)Oc1ccc(-c2csc(NNC3=NCCCCC3)n2)cc1  -47.5%
20. Cc1noc(C)c1C(=O)N1CCN(C(=O)c2sc3cc(Cl)ccc3c2Cl)CC1  -47.4%
21. COc1ccc(N(C(=O)c2ccco2)S(=O)(=O)c2ccccc2)cc1  -44.3%
22. Cc1ccc2c(c1)N(C(=O)CCC(=O)N1CCN(c3ccccc3)CC1)CCO2  -43.8%
23. COc1ccc(N2CCN(C(=O)CCC(=O)N3CCOc4ccc(C)cc43)CC2)cc1  -42.7%
24. CCOC(=O)N1CCN(Cc2nc3c(c(=O)[nH]c(=O)n3C)n2CCCc2ccccc2)CC1  -37.5%
25. CCCCCCn1c(CN2CCCCC2)nc2c1c(=O)n(C)c(=O)n2C  -35.7%
26. CCCCCn1c(CN2CCN(C(=O)OCC)CC2)nc2c1c(=O)n(C)c(=O)n2C  -34.6%
27. CCCCCn1c(CN2CCN(C)CC2)nc2c1c(=O)n(C)c(=O)n2C  -33.1%
28. COc1ccc(-c2cn(-c3ccc(Cl)cc3)c3[n+]2CCCCC3)cc1.[Br-]  -31.9%
29. COc1cccc(N2CCN(C(=O)CCC(=O)N3CCOc4ccc(C)cc43)CC2)c1  -30.3%
30. O=C(c1sc2cccc(Cl)c2c1Cl)N1CCN(CCc2ccccn2)CC1  -28.9%
31. COc1ccc(N2CCN(C(=O)COC(=O)c3ccc(OC(F)F)cc3)CC2)cc1  -26.5%
32. O=C(Nc1ccnn1C1CCN(C2CCCCC2)CC1)c1ccccc1  -25.8%
33. CCc1noc(C)c1C(=O)Nc1cc(C(F)(F)F)ccc1-n1cncn1  -21.3%
34. COc1ccc(CCNC(=O)CCC(=O)N2CCOc3ccc(Cl)cc32)cc1OC  -20.2%
35. COc1ccc(-n2cc(-c3ccccc3)[n+]3c2CCCCC3)cc1.[Br-]  -19.3%
36. CCCCn1c(CN2CCN(C(=O)OCC)CC2)nc2c1c(=O)n(C)c(=O)n2C  -18.1%
37. CN1CCC(=NNC(=O)c2cc(-c3ccc(Cl)cc3)n[nH]2)CC1  -16.4%
38. COc1ccc(C2C(C#N)=C(SC)NC3=C2C(=O)CC(C)(C)C3)cc1 (centres unmarked)  -15.4%
39. COC(=O)c1c(NC(=O)COC(=O)C2CCC2)sc(C)c1C  -13.4%
40. CCn1c2ccccc2c2cc(CN3CCN(S(=O)(=O)CC)CC3)ccc21.O=C(O)C(=O)O  -13.4%
41. COc1ccccc1NC(=O)Nc1ccnn1C1CCCCC1  -12.7%
42. CCOC(=O)COn1c(=O)c(-c2ccc(OC)c(OC)c2)[n+]([O-])c2ccccc21  -11.9%
43. O=C(c1sc2ccccc2c1Cl)N1CCN(c2ncccn2)CC1  -9.78%
44. CCCCCCn1c(CN2CCC(C)CC2)nc2c1c(=O)n(C)c(=O)n2C  -8.75%
45. O=C(Nc1ccc(Cl)cc1)N(C1=NCCC1)c1ccc(OC(F)F)cc1  -8.02%
46. Brc1ccc(-c2csc3[n+]2CCCCC3)cc1.[Br-]  -6.25%
47. O=C(CCC(=O)N1CCOc2ccccc21)N1CCOCC1  -5.85%
48. COc1ccccc1CNC(=O)CCC(=O)N1CCOc2ccc(Cl)cc21  -5.43%
49. C(=N\NC1=Nc2cccc3cccc1c23)/c1cccnc1  -5.08%
50. CC1=C(c2ccccc2)[N+](=O)C2(CCCCC2)N1[O-]  -4.49%
51. CC(C)(C)CNC(CO)C12CC3CC(CC(C3)C1)C2.Cl (centres unmarked)  -4.3%
52. O=C(c1sc2ccccc2c1Cl)N1CCN(c2ccc(F)cc2)CC1  -3.54%
53. COC(=O)c1ccccc1NC(=O)Cn1nc2n(C)c3ccccc3n2c(=O)c1=O  -3.54%
54. Cc1ccc(NC2CCCN(C(=O)c3cnc4ccccn4c3=O)C2)cc1C (centres unmarked)  -3.33%
55. CCC(=O)N(CCc1ccccc1C)Cc1cc2cc3c(cc2[nH]c1=O)OCO3  -3.05%
56. CCOc1ccc(CCNC(=O)CSCc2ccc(C)cc2)cc1OCC  -2.33%
57. [Cl-].c1ccc(-c2c[nH]c3[n+]2CCCCC3)cc1  -2.27%
58. O=C(c1sc2ccccc2c1Cl)N1CCN(c2ccccc2F)CC1  -1.51%
59. CSc1ccccc1NC(=O)c1c(Br)cnn1C  -1.39%
60. Cc1ccc(C(=O)Nc2nc3ccc(S(C)(=O)=O)cc3s2)o1  -0.566%
61. COc1cc(C)nc(N2CCCC(C(=O)NC3CCC(C)CC3)C2)n1 (centres unmarked)  -0.336%
62. Cc1ccc(C(=O)OC2CCOC2=O)cc1NC(=O)c1ccco1 (centres unmarked)  0.0901%
63. COc1cc2cc(Oc3ccc4ccc(=O)oc4c3)c(=O)oc2cc1OC(C)=O  0.234%
64. O=C(Nc1ccnn1C1CCN(C2CCCC2)CC1)c1ccccc1  1.61%
65. Cc1ncc(S(=O)(=O)C(C)(C)C)c(N)n1  2.37%
66. COc1cccc(NC(=O)CSc2nnnn2C(C)C)c1  2.64%
67. COc1ccccc1N1CCN(CC(=O)Nc2ccnn2C2CCCC2)CC1  3.01%
68. Cc1nnc(NC(=O)C2CCCO2)s1 (centres unmarked)  3.17%
69. Cc1nc(CN(C)C(=O)c2ccccc2OC2CCN(S(C)(=O)=O)CC2)cs1  3.35%
70. CCOc1ccc(CCNC(=O)COC(=O)C2CC2)cc1OCC  3.41%
71. O=C(Nc1ccc2c(c1)OCO2)c1ccc(CO)cc1  4.24%
72. Cc1cc(OCC(=O)OC(C)(C)C)c2c3c(c(=O)oc2c1)CCC3  5.64%
73. O=C(COC(=O)c1cc([N+](=O)[O-])ccc1NCCO)Nc1ccc2c(c1)OCO2  5.75%
74. CCCCn1c(CN2CCN(C(=O)OCC)CC2)nc2c1c(=O)[nH]c(=O)n2C  6.72%
75. O=C(c1cc(-c2ccccn2)nc2ccc(Cl)cc12)N1CCN(CCc2ccccc2)CC1  6.73%
76. Fc1ccc(-c2n[nH]c(=S)n2Cc2ccccc2)cc1  7.48%
77. Cn1nnnc1P(=O)(c1ccccc1)c1ccccc1  7.84%
78. Cc1cc(C)c2c(N)c(C(=O)NC3CC3)sc2n1  8.51%
79. CC1CCC(NC(=O)C2CC(=O)N(c3ccc4c(c3)OCCO4)C2)CC1 (centres unmarked)  8.92%
80. Cc1cc2c(cc1C)NC(=O)CC(C(F)(F)C(F)(F)C(F)(F)F)=N2  9.6%
81. COc1ccc(-c2cn3cc(C(F)(F)F)cc(Cl)c3n2)cc1  9.73%
82. O=c1c2ccccc2nc2n1CCO2  10.2%
83. Cc1ccc(N2CC(C(=O)NCCN3CCOCC3)CC2=O)cc1C (centres unmarked)  10.2%
84. O=C(Nc1cccc2nsnc12)c1ccc(-c2cccc(Cl)c2)o1  10.4%
85. O=C(c1cc(=O)[nH]c2ccccc12)N1CCc2ccccc2C1  11%
86. NCc1nc(-c2ccc(Cl)cc2)no1  11.2%
87. CCOCCn1c(CN2CCCC(C)C2)nc2c1c(=O)n(C)c(=O)n2C (centres unmarked)  11.7%
88. Cc1nnc(SCC(=O)Nc2ccc3c(c2)OCCO3)n1N  12.4%
89. O=C1NCC(O)=C1C=NC12CC3CC(CC(C3)C1)C2 [4246017]  12.6%
90. O=C(O)c1ccc(NC(=O)C(c2ccccc2)c2ccccc2)cc1  14.3%
91. O=C(Oc1nsnc1N1CCOCC1)N1CCOCC1  15.3%
92. CCOc1ccc(S(=O)(=O)NCc2cccnc2)cc1  15.5%
93. COc1ccc(C2=NOC3(CC(=O)N(c4ccc(F)cc4)C3=O)C2)cc1 (centres unmarked)  15.5%
94. c1ccc(-c2cccc(-c3ccccc3)n2)cc1  18.4%
95. COc1ccc(NC(=O)N2c3ccc(OC)cc3C(C)=CC2(C)C)cc1  20.1%
96. FC(F)(F)c1ccccc1NC(=S)NN=C1CCCCCC1  23.5%
97. COC(=O)[C@@H]1CCCN1Cc1c(C(=O)N2CCOCC2)nc2c(C)cccn12  24.1%
98. COc1ccc(-c2nsc3c(N4CCCCC4C)ncnc23)cc1 (centres unmarked)  33.3%
